Screening results from PubChem.
Hits are enriched below; roughly 19% of the tested compounds scored in any of these assays.
TDP1 cell noCPT: qHTS for Inhibitors of human tyrosyl-DNA phosphodiesterase 1 (TDP1): qHTS in cells in absence of CPT; 420,000 tested, 15% active; DT40 Tdp1-/- hTDP1 cells, no CPT, ATP luminescence, 48 h; AID 686978, 2013; Potency, µM (series often up to 46.2 µM), without a hit: at the top dose activity change, negative = growth inhibition, most hits filed as inhibitors; also: potency is read from the fitted curve at half-maximal effect; nearly all actives have a fitted effect of over 55% in size
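No-CPT arm: Tdp1-/-;hTDP1 DT40 cells (400/well) plus compounds, incubated ≥48 hr at 37 °C. Readout CellTiter-Glo luminescence.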
HT1080NT lethal: kills 2HG-producing HT-1080-NT fibrosarcoma cells; HT-1080-NT fibrosarcoma viability, CellTiter-Glo ATP luminescence, 48 h; Potency, µM (highest dose often 46.1 µM), for the others: at the top dose activity, negative = less viability, most hits filed as cytotoxic; 360,000 tested, 1.6% active; AID 686970;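 also: NT is the 2HG producing partner of a matched IDH1 knockdown line; potency is read from the fitted curve at half-maximal effect; 0% = DMSO-treated cells and -100% = media-only wells without cells; nearly all actives have a fitted effect of over 55% in size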
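HT-1080-NT; 750 cells/well; 5% FBS RPMI; 48 h compound, 37 degrees C; CellTiter-Glo luminescence; curve fitting and curve-class assignment.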
DT40 TDP1 CPT: DT40-hTDP1 cell growth loss with CPT; chicken DT40 Tdp1-/-;hTDP1 cells + 20 nM CPT, ATP luminescence, 48 h; Potency, µM (series often up to 46.2 µM), for the others: top-dose activity change, negative = growth inhibition, usual class: inhibitors; 420,000 tested, 12% active; AID 686979; also: potency is read from the fitted curve at half-maximal effect; nearly all actives have a fitted effect of over 55% in size
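Chicken DT40 Tdp1-/- cells stably complemented with human TDP1 were seeded at 400 cells/well in medium containing 20 nM camptothecin, exposed to pin-transferred compounds, and grown at 37 °C for at least 48 hr. Viability was read as ATP luminescence.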
HT1080 IDH1KD tx: kills HT-1080 cells with IDH1 knockdown | HT-1080 IDH1 knockdown viability, ATP luminescence, 48 h | Potency, µM (highest dose often 46.1 µM), without a hit: at the highest dose activity, negative = toxicity, most hits filed as cytotoxic | 360,000 tested, 2% active;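 also: potency is read from the fitted curve at half-maximal effect; 0% = DMSO wells and -100% = cell-free medium wells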
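Viability of IDH1-knockdown HT-1080 fibrosarcoma cells was assessed by CellTiter-Glo after 48 h at 37 °C with titrated compound; concentration-effect curves were classified by fit quality and response size.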
IL1B secr inh: inhibitors of inflammasome signaling (IL-1 beta secretion). THP-1 LPS/ATP IL-1B secretion, AlphaLISA, 16 h; stronger effect = lower value. activity change, % at 57.5 µM. 360,000 tested, 4.7% active; in the data active = activity change below about -50%; inconclusive = mostly about -30% to -49%
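THP-1 cells pretreated 1 hr with compounds (up to 57.5 uM final), then stimulated with LPS (250 ng/mL final) plus ATP (1.25 mM final); secreted IL-1B measured by AlphaLISA after 16 hr, decreased signal indicating inhibition.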
The depositor's hits bear a star; i = inactive; ? = inconclusive; nt = no result given; ! = not active in a repeat; [ ] = remark or other dose. Unless noted, calls follow the shape of the dose curve; as a rule, active = well fitted curve in the direction sought with a large enough effect; inconclusive = small, poorly fitted or top-dose-only effect, or another doubt; inactive = no such curve, though single readings can be large; an effect the other way counts as inactive or inconclusive. Unless noted, % is scaled to controls: 0 for no effect and ±100 for the full control effect.

SMILES	TDP1 cell noCPT	HT1080NT lethal	DT40 TDP1 CPT	HT1080 IDH1KD tx	IL1B secr inh
Cc1nnc(NC(=O)c2ccc(S(=O)(=O)N3CCc4ccccc4C3)cc2)o1	?	-20%	?	-19%	63
OCCO	12%	0%	4%	6%	-6
Cc1cc(Nc2cccc(C(=O)O)c2)n2ncnc2n1	14%	4%	18%	12%	14
COc1cccc(-c2nc(-c3ccc(NC(=O)c4cccs4)cc3)no2)c1	?	-13%	?	-23%	-24
Cc1noc(C)c1CSc1nnc2n(-c3ccccc3)c(=O)c3ccccc3n12	-8%	16%	?	-9%	28
COc1ccccc1CCc1nnc(CCC(=O)NC(C)Cn2nc(C)cc2C)o1 (stereo not given)	-6%	10%	5%	3%	18
O=C(COc1ccccc1[N+](=O)[O-])N(Cc1ccccc1)c1ccccn1	-22%	-12%	-2%	-27%	-14
COc1ccc(-n2nc3ccc(NC(=O)c4ccc(C#N)cc4F)cc3n2)cc1Cl	-1%	nt	-19%	nt	nt
COc1ccc(C(=O)C2CCCN(Cc3cccc4c3OCO4)C2)cc1OC (stereo not given)	9.2µM*	?	?	-24%	-7
Cc1cc(NC(=O)CSc2ncccc2C(=O)O)no1	?	1%	1%	8%	44
CCOc1ccc(C(=O)NCc2ccc3c(c2)CCN3C(=O)c2ccc(C)cc2)cc1OCC	13µM*	nt	12µM*	nt	nt
COc1ccccc1-n1c(CNC(=O)c2ccco2)nnc1SCC(=O)Nc1ccc(F)cc1	-12%	0%	-6%	-1%	38
CCN(CC)C(=O)CC(c1ccccc1)c1ccco1 (stereo not given)	-21%	8%	-30%	2%	-19
CC(C)(C)Nc1nc(NCc2cccnc2)nc(N2CCOCC2)n1	1%	4%	-1%	3%	?
O=C(NCCS(=O)(=O)N1CCN(c2ccccc2F)CC1)C(c1ccccc1)c1ccccc1	-20%	nt	-7%	nt	nt
CN(C)c1ccc(/C=C/C(=O)c2ccccc2O)cc1	-23%	2%	?	13%	3
COc1ccc(-c2noc(CNC(=O)COc3cccc(C)c3C)n2)cc1	21µM*	nt	?	nt	nt
O=C(CN1CCC(C(O)(c2ccccc2)c2ccccc2)CC1)Nc1cc(Cl)ccc1Cl	20µM*	-9%	?	-16%	-67*
CCOC(=O)c1c(NC(=O)c2ccoc2C)sc(C(=O)N(C)C)c1C	23µM*	-16%	-28%	-7%	-20
Cc1cccc(C(=O)OCC(=O)NC23CC4CC(CC(C4)C2)C3)c1O	18µM*	-3%	9.2µM*	-17%	-9
CCn1c(N)[n+](CC(=O)Nc2ccc(SC(F)F)cc2)c2ccccc21	13µM*	?	?	?	-97*
O=[N+]([O-])c1ccc(N2CCOCC2)cc1N1CCCCC1	-12%	-2%	-7%	-10%	-6
COc1ccc(Br)cc1CNC(=O)CCc1nc(-c2ccc(C)cc2)no1	?	-16%	-22%	-9%[9.24 µM]	6
COc1ccc(C(=O)N/N=C/c2ccc(OC)c(COc3c(F)c(F)cc(F)c3F)c2)cc1	1%	-9%	?	-23%	54
O=c1cc(C(F)(F)F)[nH]c2ccc(OC(F)(F)F)cc12	13µM*	?	21µM*	21µM*	nt
SMILES	TDP1 cell noCPT	HT1080NT lethal	DT40 TDP1 CPT	HT1080 IDH1KD tx	IL1B secr inh
CC(C)(C)S(=O)N1Cc2cc(C(=O)N[C@@H]3CCN(Cc4ccccc4)C3)nc(-c3cccc(-c4cc5ccccc5o4)c3)c2[C@@H]1CCO (stereo not given in full)	23µM*	?	?	?	?
Cc1ccc(-c2nnc3ccccc3c2C(=O)Nc2cccc(Cl)c2)cc1	-9%	nt	2%	nt	nt
Oc1c(N=Nc2ccc(F)cc2)ccc2ccccc12	15µM*	-27%	9.2µM*	-15%	4
CC(=O)N1CCc2cc(S(=O)(=O)CCC(=O)N3CCc4ccccc4C3)ccc21	-21%	-4%	?	-3%	34
COc1cc(NC(=O)NC(C)c2c(-n3cccc3)sc3c2CCN(C)C3)cc(OC)c1 (stereo not given)	23µM*	nt	23µM*	nt	nt
CCC(CO)Oc1cc(NC(=O)c2ccc(OC)cc2)c2ncn(C(C)C)c2c1 (stereo not given)	?	0%	18µM*	-3%	-18
C=CC[C@@H](CC(=O)N[C@@H](CO)Cc1ccccc1)C(=O)N[C@@H](COC(=O)[C@@H](CC=C)CC(=O)OC(C)(C)C)Cc1c[nH]c2ccccc12	13µM*	-8%	21µM*	-5%	-21
CC1(C)O[C@@H]2C[C@H]3[C@@H]4CCC5=CC(=O)C=C[C@]5(C)[C@@]4(F)[C@@H](O)C[C@]3(C)[C@]2(C(=O)CO)O1	-14%	?	?	?	?
COc1cccc(C(=O)NC(C)c2cccc3ccccc23)c1OC (stereo not given)	?	-23%	-29%	-17%	-65*
CCOC(=O)c1c(-c2ccccc2)nnn1-c1nc(OCC)nc(N2CCCCC2)n1	?	?	18µM*	?	-21
COc1ccc(C(=O)C(C)OC(=O)COc2ccccc2)cc1 (stereo not given)	3%	4%	12%	6%	7
CC(C)[C@H](NC(=O)CCCn1nnc2ccccc2c1=O)C(=O)O	0%	-1%	-2%	10%	-73*
Cc1cccc2cc(CN(CC(C)C)S(=O)(=O)c3ccccc3)c(=O)[nH]c12	23µM*	12%	?	-1%	0
COc1cc(NC(=O)CCS(=O)(=O)c2ccc(Br)cc2)cc(OC)c1	?	nt	-25%	nt	nt
O=C(/C=C/c1ccco1)NC(=S)Nc1ccc(N2CCOCC2)c(Cl)c1	4.6µM*	?	5.2µM*	?	21
CCNc1ncc2nc(-c3cc(F)cc(F)c3)c(=O)n(CCOC)c2n1	-5%	nt	-15%	nt	nt
COc1ccccc1N1CCN(C(=O)C2CCN(C(=O)c3cccc(Cl)c3)CC2)CC1	?	-8%	?	-4%	24
Cn1c(N)c(C(=O)COC(=O)/C=C/c2ccc(Cl)cc2)c(=O)n(C)c1=O	?	2%	?	7%	15
COc1ccccc1N=c1oc2cc(O)ccc2cc1C(N)=O	?	23µM*	?	?	?
